Among the data in PubChem BioAssay (NCI) are growth inhibition values, retold here.

Compounds without any hit were thinned out: in the full panel of roughly 79,000, 15% have a hit. Unmarked numbers belong to inactive results. Calls of active or inactive are those of the source. Rule as the data show it: active = growth inhibition above about 70%; inactive = the rest.

The nature of this assay: NCI Yeast Anticancer Drug Screen. Data for the rad50 strain (AID 155).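 Also: 0% = growth of vehicle-only cultures of the same strain.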 The settings on record: S. cerevisiae rad50 strain growth inhibition; at 50.0 µM; stronger effect = higher value. Put shortly: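 Compounds were tested on a yeast strain with an engineered DNA damage repair alteration; the reported value is growth inhibition normalised to vehicle treatment.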
Consider `CC1(C)C/C(=C\c2cccc(Cl)c2)C(=O)c2ccccc21`, for which the growth inhibition is 11.8%.

For `Cc1ccc(C)c(NC(=O)C2C(=O)C(=O)N(c3cc(C)ccc3C)C2=O)c1` (stereo not given), the growth inhibition is 29.4%.

In the case of `Cn1c(=O)c2c(nc(Cl)n2C)n(C)c1=O`, the growth inhibition is 42.5%.

As for `CCOC(=O)COc1ccc(C)c2c1C(=O)CC2`, the growth inhibition was -11.2%.

Turning to `CCOc1ccc(NC(=O)CC2SC(=Nc3ccc(C)cc3C)NC2=O)cc1` (stereo not given), the growth inhibition was 12.6%.

Consider `CCC(O)C1CCCCC1O` (stereo not given), for which the growth inhibition is -8.95%.

Consider `Cc1ccc(C(=O)OC[C@H]2CC[C@@H](n3cc(N(C)C4CCCCC4)c(=O)[nH]c3=O)O2)cc1`, for which the growth inhibition was 2.4%.

On to `CN(CC(=O)NC(=O)c1ccccc1)Cc1ccccc1`, for which the growth inhibition is -1.7%.

For the compound `Cc1ccc([N+](=O)[O-])cc1S(=O)(=O)O`, the growth inhibition was 24.4%.

In the case of `CCN(CC)CCCNc1ccc2ncn3c4ccc(O)cc4c(=O)c1c23`, the growth inhibition was -14.8%.

In the case of `CCOc1ccc2c(N=[N+]=[N-])cc(C)nc2c1`, the growth inhibition is -46.1%.

On to `O=C(NCCNCCO)N/N=C/c1ccccc1`, for which the growth inhibition is -0.2%.

On to `S=c1ncnc2cc3[nH][nH]cc3cc12`, for which the growth inhibition is 1.95%.

Consider `c1ccc(Cn2nnc(-c3ccccc3)n2)cc1`, for which the growth inhibition is 19.3%.

As to `COc1ccc(S(=O)(=O)N/N=C/c2cc(I)cc([N+](=O)[O-])c2O)cc1`, the growth inhibition was 15.1%.

In the case of `COc1ccc(/C=N/NC(=O)C(=O)Nc2ccc(Cl)c([N+](=O)[O-])c2)cc1OC`, the growth inhibition was 2.15%.

With `O=C1OC(=O)c2c(Cl)c(Cl)c(Cl)c(Cl)c21`, the growth inhibition is 8.55%.

Take `CC(=O)OCC1OC(n2c(O)c(/C=C3\C=Nc4ccccc43)sc2=S)C(OC(C)=O)C(OC(C)=O)C1OC(C)=O` (stereo not given): the growth inhibition is 20.4%.

In the case of `O=C(Oc1ccccc1Cl)C1=C(C(=O)Oc2ccccc2Cl)CCC1`, the growth inhibition was 51.4%.

With `O=C(O)c1ccccc1C(=O)NCc1ccc(Cl)cc1Cl`, the growth inhibition is -3.75%.

For `CN1CCN(CC2C3CCC(C3)C2O)CC1` (stereo not given), the growth inhibition was -9%.

With `COC(=O)/C=C/C(=O)OC`, the growth inhibition is 9.75%.

`Cc1sc2c(c1C)/C(=N\O)c1cccn1-2`: the growth inhibition is -0.05%.

Regarding `CCC1CCC(CC)C1OC(C)=O` (stereo not given), the growth inhibition was -31.1%.

As to `COC(=O)C1(C(=O)OC)OC(c2ccc(OC)cc2)[C@H]2C(=O)N(C)C(=O)[C@H]21` (stereo not given in full), the growth inhibition was 2.75%.

As to `C=C(C(=O)NC1CCCCC1)c1ccccc1`, the growth inhibition was -9.2%.

For `ClCCCOC1CCCCO1` (stereo not given), the growth inhibition is -20.1%.

Take `NC(=O)N/N=C(/Cl)C(=O)NNC(N)=O`: the growth inhibition was -4.4%.

Turning to `Cc1ccc(C(=O)c2ccccc2C(=O)O)cc1C(=O)O`, the growth inhibition was 8.9%.

`CC/C(=C/c1cccc([N+](=O)[O-])c1)C(=O)O`: the growth inhibition was -9.3%.

As for `CC(NNC(=S)N1CCCCCC1)c1cccc[n+]1[O-]` (stereo not given), the growth inhibition was 97.4% (active).

For `O=c1[nH]c(C(F)(F)F)c(CCc2ccccc2)c(=O)[nH]1`, the growth inhibition was 3.5%.

As to `CC[N+](C)(CC)CC[N+]1(C)CCCCCCC1`, the growth inhibition was 12.9%.

For the compound `O=C1c2cccc3cc([N+](=O)[O-])cc(c23)C(=O)N1CC1CCCO1` (stereo not given), the growth inhibition was 75.3% (active).

On to `C=C1CC[C@H]2C(C)=CC[C@@H]3[C@H](OC(=O)[C@H]3COC)[C@@H]12`, for which the growth inhibition was 3.6%.

`CCOC(=O)c1ccc(-c2ccccc2)cc1`: the growth inhibition was -44.2%.

Turning to `O=c1oc2cc(O)ccc2cc1-c1nc2ccccc2o1`, the growth inhibition was -2.1%.

As for `CCOC(=O)Cc1cccnc1`, the growth inhibition is -27.6%.

As to `Cc1c(C(=O)O)n2cnnc2c2ccccc12`, the growth inhibition was 22.8%.

For the compound `O=C(/C=C\c1ccco1)NC(=O)NC(=O)N1CCCCC1`, the growth inhibition was -0.7%.
